Measurements: PubChem BioAssay AID720540 (National Center for Advancing Translational Sciences (NCATS), 2013)
In all, about 1,300 compounds went through this assay and about 460 (35%) were called active. About 39% were inconclusive and are not listed. Calls come from the whole dose curve; as a rule, active = well fitted inhibition curve with a large enough effect; inconclusive = small, poorly fitted or top-dose-only effect; inactive = flat fitted curve, though single readings scatter. This is one part of the list.

Molecular target: Protein phosphatase EYA2 (Homo sapiens) (UniProt O00167)
Assay: qHTS for Inhibitors of the Phosphatase Activity of Eya2: Confirmatory Assay for Cherry-picked Compounds; note: nearly all actives have a fitted effect of over 65% in size;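 for activity change, negative = inhibition: 0% = DMSO wells and -100% = EGTA control giving full inhibition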
Conditions: purified EYA2 phosphatase activity, qHTS confirmation; series mostly up to 46.1 µM; activity change, negative = inhibition: at the top concentration
In short: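 Eya2 (0.2 uM working solution) preincubated 10 min at room temperature with compound in pH 7.5 HEPES buffer with MgCl2, BSA, DTT. OMFP added (50 uM working solution), 10 min more; fluorescence 485/525 nm, normalized to EGTA and DMSO.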
Potency is the fitted concentration of half-maximal effect.

Sequence of Protein phosphatase EYA2 (Homo sapiens) (O00167 whole entry, looked up): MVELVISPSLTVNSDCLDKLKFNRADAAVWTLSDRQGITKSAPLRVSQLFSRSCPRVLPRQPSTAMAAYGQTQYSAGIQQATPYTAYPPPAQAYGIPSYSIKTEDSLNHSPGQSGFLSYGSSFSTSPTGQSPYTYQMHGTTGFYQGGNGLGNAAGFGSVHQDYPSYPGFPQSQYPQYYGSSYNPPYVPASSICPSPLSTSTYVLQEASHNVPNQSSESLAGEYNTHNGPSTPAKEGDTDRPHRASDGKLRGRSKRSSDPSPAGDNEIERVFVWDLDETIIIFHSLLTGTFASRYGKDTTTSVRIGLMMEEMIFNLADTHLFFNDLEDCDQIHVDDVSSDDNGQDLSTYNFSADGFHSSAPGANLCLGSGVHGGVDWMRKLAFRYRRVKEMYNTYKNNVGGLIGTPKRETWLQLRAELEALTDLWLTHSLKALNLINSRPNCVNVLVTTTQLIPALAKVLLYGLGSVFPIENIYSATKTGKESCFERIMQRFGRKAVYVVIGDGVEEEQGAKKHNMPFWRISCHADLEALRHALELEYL

SMILES	activity change, negative = inhibition	Potency
COc1ccc(/C=C2\CCc3ccccc3C2=O)cc1CN1CCOCC1	-17.2% (inactive)	
COc1ccc(CC(=O)Nc2cccc(Cl)c2C)cc1S(=O)(=O)N1CCOCC1	-7.62% (inactive)	
CCOC(=O)C(C)Sc1nc(-c2ccccn2)ncc1OC (centres undefined)		2.13 µM (active)
O=C(Cc1ccccc1F)Nc1cccc(S(=O)(=O)N2CCCCC2)c1	-11.9% (inactive)	
Cc1[nH]c2ccc(C(=O)OC(C)C(=O)N(C)c3ccccc3)cc2c1C (centres undefined)	-28.2% (inactive)	
N#C/C(=C\C1=C(N2CCOCC2)C(=C\c2ccccc2)/CC1)C(=O)Nc1ccccc1F		1.07 µM (active)
CCOC(=O)c1ccc(NC(=S)N2CCN(CCN=CC3=C(O)CC(c4ccccc4)CC3=O)CC2)cc1 (centres undefined)	-0.24% (inactive)	
COC(=O)c1ccccc1NC(=S)NC(=O)c1ccc(C)cc1		13.5 µM (active)
CCN(CC)C(=O)c1ccc(O)c(OC)c1	1.29% (inactive)	
COc1ccc(/C=C/C(=O)Nc2ccc3nc4n(c(=O)c3c2)CCCC4)cc1	-23.1% (inactive)	
Cc1cccc(-n2c(O)c(C=Nc3ccccc3)c3ccccc3c2=O)n1	-24.5% (inactive)	
Cc1csc(NC(=O)CSc2ccc(-c3ccccn3)nn2)n1		4.26 µM (active)
NC(=O)c1ccc(NC(=O)COC(=O)/C=C/c2ccc(Br)o2)cc1	-25.7% (inactive)	
COc1ccccc1/C=C/C=N/N1CCN(Cc2cccc3ccccc23)CC1		8.49 µM (active)
CC(=O)c1ccc(OC(=O)/C=C/c2ccccc2)cc1		4.26 µM (active)
CC1CCN(C(=O)Nc2ccc3nc(-c4ccco4)c(-c4ccco4)nc3c2)CC1		6.75 µM (active)
O=C(CCCl)Nc1cccc2cccnc12		15.1 µM (active)
O=C(c1cccc(S(=O)(=O)Nc2ccccc2Cl)c1)N1CCN(c2ccccc2O)CC1		19 µM (active)
Clc1ccc(-c2ccc(CNCc3ccccn3)o2)cc1		15.1 µM (active)
CC(C)(C)NC(=O)c1cccc(NC(=O)c2ccc(NC(=O)c3ccco3)cc2)c1	-21% (inactive)	
Cc1nn(-c2ccccc2)c2c1C(c1cccnc1)N1C=C(S(=O)(=O)N3CCCCC3)C=CC1=N2 (centres undefined)	-26.3% (inactive)	
Cc1cc(C(=O)COC(=O)c2ccc(O)cc2)c(C)n1CCc1ccc(F)cc1	-22.6% (inactive)	
Cc1cc(C(=O)c2ccccc2)cc(C)c1O		1.9 µM (active)
COC(=O)C(Sc1ccc(Cl)cc1)C1SC(=S)N(Cc2ccccc2)C1=O (centres undefined)	-27.9% (inactive)	

SMILES	activity change, negative = inhibition	Potency
C/C(N)=C(/C#N)C(=O)CSc1nnc(Nc2cccc(C)c2)s1	-14.6% (inactive)	
O=C(NC1CC1)c1ccc2nc(-c3ccco3)c(-c3ccco3)nc2c1		13.5 µM (active)
CC(C)C(=O)NC(c1ccc(Cl)cc1Cl)c1ccc2cccnc2c1O (centres undefined)		5.36 µM (active)
O=C(Oc1ccc(C(=S)N2CCCCC2)cc1)c1ccccc1F		13.5 µM (active)
CCOC(=O)C(C)N1C(=O)S/C(=C\c2ccc(-c3ccccc3C(=O)O)o2)C1=O (centres undefined)		19 µM (active)
COc1ccc(N2CCN(Cc3ccc(Br)s3)CC2)cc1		10.7 µM (active)
CNc1cccc2c1C(=O)c1ccccc1C2=O		1.69 µM (active)
COc1cc(NC(=O)c2cccs2)c(OC)cc1NC(=O)Cc1ccccc1		10.7 µM (active)
Cc1c(CCO)c(=O)n(-c2ccccc2)n1S(=O)(=O)c1c(Cl)cc(Cl)cc1Cl		3.01 µM (active)
CCOCCCNC(=O)c1cc2sc(Cl)cc2n1CC	-9.06% (inactive)	
OCCN(Cc1cccnc1)Cc1ccccn1		5.36 µM (active)
Cn1c(=O)c2cc(S(=O)(=O)Nc3cccc(F)c3)ccc2n(C)c1=O	-21.5% (inactive)	
O=C(Nc1nc2ccc(F)cc2s1)C1=NN(c2ccccc2)C(=O)CC1	-12.7% (inactive)	
CCCc1ccc(C#N)c(SC2CC(=O)N(c3ccc(OC)cc3)C2=O)n1 (centres undefined)	-24.4% (inactive)	
O=C(CSc1ccc(-c2ccccn2)nn1)Nc1cccc(F)c1		3.79 µM (active)
CCc1ccc(NC(=O)COC(=O)c2ccccc2OCC(=O)N(C)C)cc1	-4.47% (inactive)	
O=C(O)c1ccc2nc(-c3ccco3)c(-c3ccco3)nc2c1		8.49 µM (active)
CCOC(=O)Cc1nnc(NC(=O)CSc2nnc3c4ccccc4n(C)c3n2)s1		16.9 µM (active)
COc1ccc(-c2nc(N)ncc2-c2csc(C)n2)c(O)c1	-21.3% (inactive)	
O=C(NN=C1CCCC1)c1[nH]c2ccc(Br)cc2c1-c1ccccc1	-27.5% (inactive)	
CC(=O)N1CCN(/[N+]([O-])=N/Oc2ccc([N+](=O)[O-])cc2[N+](=O)[O-])CC1		19 µM (active)
CCc1nnc(NS(=O)(=O)c2ccc(NCc3cc(Cl)cc(Cl)c3O)cc2)s1		2.39 µM (active)
COc1ccc(NC(=O)c2ccc(CN3CCc4ccccc4C3)cc2)c(OC)c1	-24.9% (inactive)	
Cc1ccc(S(=O)(=O)N2c3ccccc3-c3c(ssc3=S)C2(C)C)cc1		15.1 µM (active)

SMILES	activity change, negative = inhibition	Potency
Cc1ccc(Nc2c(-c3ccccn3)nc3ccc(C)cn23)cc1		4.26 µM (active)
C/C(=C1/C=Nc2ccccc21)c1ccc(N(C)C)cc1		19 µM (active)
CC1Cc2ccccc2N1C(=O)C1CCCN1S(=O)(=O)c1ccc(Cl)cc1 (centres undefined)	1.17% (inactive)	
O=C(Nc1cccc(-c2nnc(-c3ccco3)o2)c1)c1ccccc1	-19.3% (inactive)	
CN1/C(=C\C(=S)NC(=O)c2ccccc2Cl)C(C)(C)c2ccccc21		16.9 µM (active)
CC(=O)Oc1cccc(C(=O)Nc2cccc(C(=O)Nc3ccccc3C(=O)O)c2)c1		15.1 µM (active)
CN(C)c1ccc(/C=C2\CCc3cc(N)ccc32)cc1		8.49 µM (active)
CCOC(=O)/C(C#N)=C/c1ccc(OC(=O)c2ccccn2)cc1		8.49 µM (active)
CCCC[C@@]1(C2CCCC2)Cc2cc(OCC(=O)O)c(Cl)c(Cl)c2C1=O	-29% (inactive)	
O=[S+]([O-])([O-])c1ccc2c(c1)cc([S+](=O)([O-])[O-])c1nn(-c3ccc(/C=C/c4ccc(-n5nc6c([S+](=O)([O-])[O-])cc7cc([S+](=O)([O-])[O-])ccc7c6n5)cc4[S+](=O)([O-])[O-])c([S+](=O)([O-])[O-])c3)nc12		6.75 µM (active)
O=S(=O)(Nc1cccc(-c2cn3cccnc3n2)c1)c1ccccc1		4.78 µM (active)
CCOc1ccc2ccccc2c1C(=O)N[C@@H]1C(=O)N2[C@@H]1SC(C)(C)[C@@H]2C(=O)O	-15.5% (inactive)	
CCN(CC)c1ccc(N=Cc2cc(Br)ccc2O)cc1	-1.65% (inactive)	
COc1ccc(-c2csc(-c3ccc(C(=O)O)cc3)n2)cc1	-19.6% (inactive)	
O=C(CSc1ccc2nnc(-c3ccccn3)n2n1)Nc1ccccc1		16.9 µM (active)
O=C(Nc1ccc(-c2nc3cccnc3s2)cc1)C1CCCO1 (centres undefined)	-24.1% (inactive)	
Cc1ccc(O)c(C(=O)c2cnc3c(c2)c(-c2ccc(F)cc2)c(C#N)c(=O)n3C)c1	-2.46% (inactive)	
O=[N+]([O-])c1ccc([N+](=O)[O-])c(Nc2ccc(N3CCOCC3)cc2)c1		10.7 µM (active)
Nc1c(N=Nc2ccc([N+](=O)[O-])cc2)c(S(=O)(=O)O)cc2cc(S(=O)(=O)O)c(/C=C/c3ccccc3)c(O)c12		7.57 µM (active)
CN(C1=C(N2CCCCC2)C(=O)c2ccccc2C1=O)c1ccccc1		1.2 µM (active)
COC(=O)c1ccc(OC(=O)c2cccs2)cc1		10.7 µM (active)
O=c1c(O)c(-c2ccc(O)cc2O)oc2cc(O)cc(O)c12		8.49 µM (active)
COc1ccc(CC(CC(=O)O)C(=O)Nc2ccc(Cl)c(Cl)c2)cc1 (centres undefined)	6.93% (inactive)	
O=C(Cn1ccc(=O)[nH]c1=O)Nc1nccs1	-8.64% (inactive)	

SMILES	activity change, negative = inhibition	Potency
COc1ccc(Nc2nc(C(C)(C)C)nc3c2nnn3Cc2ccccc2Cl)cc1OC	-23.1% (inactive)	
Nc1[nH]nc2ncc3cc4ccccc4nc3c12		15.1 µM (active)
O=C(O)c1ccc2c(c1)C(=O)N(c1ccc(/C=C/C(=O)c3ccccc3)cc1)C2=O		19 µM (active)
CC(NC(=O)c1cc2c(s1)CS(=O)(=O)C2)c1ccccc1 (centres undefined)	-5.13% (inactive)	
O=C(O)CSCc1nc2cccnc2n1C1CCCCC1	-11.2% (inactive)	
COc1ccccc1/C=C/C(=O)Oc1cccc2cccnc12		9.53 µM (active)
CCOC(=O)N1CCC(NC(=O)c2cc3c(-c4ccccc4F)nn(C)c3s2)CC1	-14.8% (inactive)	
O=C(COc1ccccc1/C=C1/NC(=O)NC1=O)Nc1ccccc1	-25.6% (inactive)	
COc1ccccc1-c1noc2c1C(=O)N(Cc1cn(-c3ccc(Cl)cc3)nn1)CC2	-24.7% (inactive)	
COc1ccc2c(c1)-c1c(ssc1=S)C(C)(C)N2S(=O)(=O)c1ccc(C)cc1		16.9 µM (active)
CCOc1ccc2c(c1)-c1c(ssc1=S)C(C)(C)N2C(=O)CSC1=NCCS1		16.9 µM (active)
CCOc1cc(C(=O)NC(C)CCc2ccccc2)cc(OCC)c1OCC (centres undefined)	13.9% (inactive)	
CC(C)Nc1nnc(SCC(=O)Nc2ccc3c(c2)C(=O)c2ccccc2C3=O)s1		6.75 µM (active)
CC1CCC(=NNc2ccc(C(F)(F)F)cc2[N+](=O)[O-])CC1 (centres undefined)		7.57 µM (active)
Cc1n[nH]c(=S)n(NC(=O)CC(=O)Nn2c(=S)[nH]nc(C)c2=O)c1=O		1.51 µM (active)
O=S(=O)(Nc1nccs1)c1ccc(NCc2cc(Br)cc(Br)c2O)cc1		1.07 µM (active)
CCOC(=O)c1cc2c(N)c(C(=O)c3ccc(Br)cc3)sc2[nH]c1=O		1.9 µM (active)
CCCc1nc(N2CCN(C)CC2)c2sc(=S)n(-c3ccccc3)c2n1	-21.6% (inactive)	
COc1cc2c(cc1OC)-c1cc(Nc3ccc(F)cc3)nc(=O)n1CC2		2.39 µM (active)
O=C(CSc1ccc2nnc(-c3ccccn3)n2n1)Nc1ccccc1F		12 µM (active)
Cc1c(CC(=O)N[C@@H](C)C(=O)O)c(=O)oc2cc3occ(-c4ccccc4)c3cc12		8.49 µM (active)
COc1ccc(N2CCN(C(c3ccco3)c3sc4nc(C)nn4c3O)CC2)cc1 (centres undefined)	-27.1% (inactive)	
